From the supplement of paper PMC6411743
± gives the standard deviation of the averaged measurements. Targets with the largest changes are over-represented here; the source holds about 6,200 in all.

Experiments:
Assay in all cases: NP40-soluble protein abundance relative to vehicle (solubility fold change) (ratio); higher = more soluble protein in presence of AMP-PNP
[1] = target: A0A024R216|Q9Y3E1 (UniProt Q9Y3E1)
Summary of the method: (§1)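 Data come from three independent experiments in which Dounce-homogenised Jurkat crude lysate was treated at eight concentrations from 0.1 to 10 mM. Treatment ran 10 min at room temperature and then 3 min at 37 °C, after which 0.8% NP40 and benzonase were added for 60 min at 4 °C before ultracentrifugation. The supernatant underwent TMT labelling and LC-MS/MS, and vsn-normalised intensities were expressed as fold change against the detergent-processed vehicle in each replicate.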

[2] = target: A0A024RAC6 (UniProt Q14241)
Summary of the method: as §1

[3] = target: A0A075B738|P16284|P16284-6 (UniProt P16284)
Summary of the method: as §1

[4] = target: T1, A0A087WUL0|Q3LXA3 (UniProt Q3LXA3)
T1 sequence (whole entry): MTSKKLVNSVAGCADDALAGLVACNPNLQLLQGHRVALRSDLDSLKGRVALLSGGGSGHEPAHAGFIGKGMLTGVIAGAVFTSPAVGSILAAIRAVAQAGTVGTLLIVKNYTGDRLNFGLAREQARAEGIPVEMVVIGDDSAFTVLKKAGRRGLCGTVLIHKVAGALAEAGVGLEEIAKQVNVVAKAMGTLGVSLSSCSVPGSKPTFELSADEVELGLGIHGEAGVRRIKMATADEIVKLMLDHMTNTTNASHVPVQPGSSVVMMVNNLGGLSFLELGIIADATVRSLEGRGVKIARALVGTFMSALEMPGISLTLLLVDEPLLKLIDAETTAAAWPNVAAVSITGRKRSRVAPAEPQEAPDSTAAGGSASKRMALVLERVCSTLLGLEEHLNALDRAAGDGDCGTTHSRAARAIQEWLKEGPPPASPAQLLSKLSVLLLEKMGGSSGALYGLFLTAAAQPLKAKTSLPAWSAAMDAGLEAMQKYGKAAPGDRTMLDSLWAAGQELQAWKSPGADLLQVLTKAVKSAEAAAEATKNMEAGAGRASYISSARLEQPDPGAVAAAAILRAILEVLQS
Summary of the method: as §1

[5] = target: T2, A0A087WUT6|O60841 (UniProt O60841)
T2 sequence (whole entry): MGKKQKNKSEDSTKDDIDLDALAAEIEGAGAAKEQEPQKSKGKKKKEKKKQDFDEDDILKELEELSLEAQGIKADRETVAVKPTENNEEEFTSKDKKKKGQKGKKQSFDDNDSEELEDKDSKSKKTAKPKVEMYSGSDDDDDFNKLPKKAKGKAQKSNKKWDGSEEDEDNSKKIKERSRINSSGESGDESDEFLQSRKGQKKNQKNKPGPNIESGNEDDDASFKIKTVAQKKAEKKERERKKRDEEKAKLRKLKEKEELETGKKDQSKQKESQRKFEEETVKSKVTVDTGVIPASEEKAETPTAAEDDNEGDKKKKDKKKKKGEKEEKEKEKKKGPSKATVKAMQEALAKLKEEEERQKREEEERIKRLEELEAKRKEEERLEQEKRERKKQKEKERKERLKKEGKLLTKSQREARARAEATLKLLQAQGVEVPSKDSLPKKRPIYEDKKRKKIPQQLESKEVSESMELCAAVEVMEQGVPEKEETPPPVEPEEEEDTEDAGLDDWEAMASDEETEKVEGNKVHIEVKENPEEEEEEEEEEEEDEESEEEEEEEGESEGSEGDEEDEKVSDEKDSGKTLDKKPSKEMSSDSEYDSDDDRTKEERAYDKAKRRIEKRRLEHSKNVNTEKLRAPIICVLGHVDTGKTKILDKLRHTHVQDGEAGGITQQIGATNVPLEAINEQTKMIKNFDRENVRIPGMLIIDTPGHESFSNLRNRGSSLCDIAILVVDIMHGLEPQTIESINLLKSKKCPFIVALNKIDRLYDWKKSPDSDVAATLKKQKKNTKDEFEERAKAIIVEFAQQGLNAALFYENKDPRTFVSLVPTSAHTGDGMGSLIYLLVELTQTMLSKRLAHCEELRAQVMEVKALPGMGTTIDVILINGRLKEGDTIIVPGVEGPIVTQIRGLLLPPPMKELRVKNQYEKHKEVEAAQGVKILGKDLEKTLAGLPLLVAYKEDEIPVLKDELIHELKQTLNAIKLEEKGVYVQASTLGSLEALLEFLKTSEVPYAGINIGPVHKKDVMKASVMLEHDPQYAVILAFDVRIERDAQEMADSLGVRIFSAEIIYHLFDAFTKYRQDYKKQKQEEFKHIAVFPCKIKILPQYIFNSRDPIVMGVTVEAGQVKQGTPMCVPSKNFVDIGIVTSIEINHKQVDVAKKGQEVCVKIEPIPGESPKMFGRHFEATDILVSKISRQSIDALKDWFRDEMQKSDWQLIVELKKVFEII
Summary of the method: as §1

[6] = target: T3, A0A087WUU7|Q96GX5|Q96GX5-3|Q96GX5-2 (UniProt Q96GX5)
T3 sequence (whole entry): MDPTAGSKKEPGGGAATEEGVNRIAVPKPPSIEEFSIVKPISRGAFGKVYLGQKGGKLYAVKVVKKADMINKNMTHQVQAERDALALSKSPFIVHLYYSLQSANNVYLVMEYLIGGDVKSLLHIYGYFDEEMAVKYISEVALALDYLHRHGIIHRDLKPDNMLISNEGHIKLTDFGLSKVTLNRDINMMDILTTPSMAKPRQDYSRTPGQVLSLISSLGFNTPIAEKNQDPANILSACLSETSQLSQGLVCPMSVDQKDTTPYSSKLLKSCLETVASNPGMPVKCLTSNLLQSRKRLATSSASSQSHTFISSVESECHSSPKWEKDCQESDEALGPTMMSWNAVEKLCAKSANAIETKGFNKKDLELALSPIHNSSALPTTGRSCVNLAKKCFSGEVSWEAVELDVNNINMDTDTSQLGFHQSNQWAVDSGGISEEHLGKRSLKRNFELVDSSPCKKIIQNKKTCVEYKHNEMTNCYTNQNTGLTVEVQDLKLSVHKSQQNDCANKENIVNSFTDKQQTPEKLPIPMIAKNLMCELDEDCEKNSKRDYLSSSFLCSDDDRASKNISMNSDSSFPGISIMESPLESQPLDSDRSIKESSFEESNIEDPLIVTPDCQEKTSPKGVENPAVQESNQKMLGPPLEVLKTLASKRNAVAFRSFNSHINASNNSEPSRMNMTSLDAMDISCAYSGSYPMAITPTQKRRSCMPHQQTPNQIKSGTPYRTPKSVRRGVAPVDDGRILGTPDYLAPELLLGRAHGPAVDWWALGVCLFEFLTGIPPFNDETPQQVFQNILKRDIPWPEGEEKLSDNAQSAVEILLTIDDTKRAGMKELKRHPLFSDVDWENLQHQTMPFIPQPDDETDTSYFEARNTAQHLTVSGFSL
Summary of the method: as §1

[7] = target: T4, A0A087WV73|P46087|P46087-2|P46087-4 (UniProt P46087)
T4 sequence (whole entry): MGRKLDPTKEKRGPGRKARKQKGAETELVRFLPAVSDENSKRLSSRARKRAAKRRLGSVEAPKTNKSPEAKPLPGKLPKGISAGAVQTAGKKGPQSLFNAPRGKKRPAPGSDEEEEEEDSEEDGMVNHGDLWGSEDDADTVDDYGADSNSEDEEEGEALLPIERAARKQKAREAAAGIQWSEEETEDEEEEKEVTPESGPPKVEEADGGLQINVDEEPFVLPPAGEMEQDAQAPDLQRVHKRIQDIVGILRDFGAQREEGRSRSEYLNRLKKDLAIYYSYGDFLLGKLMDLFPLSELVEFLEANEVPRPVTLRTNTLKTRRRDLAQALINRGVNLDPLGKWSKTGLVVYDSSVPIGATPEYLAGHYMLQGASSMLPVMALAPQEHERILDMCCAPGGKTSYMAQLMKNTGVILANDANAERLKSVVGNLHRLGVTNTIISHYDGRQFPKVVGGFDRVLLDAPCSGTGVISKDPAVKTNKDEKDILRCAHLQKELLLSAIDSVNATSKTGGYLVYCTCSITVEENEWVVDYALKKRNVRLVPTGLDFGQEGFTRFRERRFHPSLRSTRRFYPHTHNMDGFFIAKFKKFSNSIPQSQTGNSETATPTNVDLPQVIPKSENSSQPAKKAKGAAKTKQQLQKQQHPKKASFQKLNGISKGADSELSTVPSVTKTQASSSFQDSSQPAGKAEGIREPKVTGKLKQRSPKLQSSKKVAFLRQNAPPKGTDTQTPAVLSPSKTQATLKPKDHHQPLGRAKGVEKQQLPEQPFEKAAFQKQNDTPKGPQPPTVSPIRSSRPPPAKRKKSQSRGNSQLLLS
Summary of the method: as §1

[8] = target: A0A087WW88|Q9UQN3 (UniProt Q9UQN3)
Summary of the method: as §1

[9] = target: T5, A0A087WWS1|Q96FV9 (UniProt Q96FV9)
T5 sequence (whole entry): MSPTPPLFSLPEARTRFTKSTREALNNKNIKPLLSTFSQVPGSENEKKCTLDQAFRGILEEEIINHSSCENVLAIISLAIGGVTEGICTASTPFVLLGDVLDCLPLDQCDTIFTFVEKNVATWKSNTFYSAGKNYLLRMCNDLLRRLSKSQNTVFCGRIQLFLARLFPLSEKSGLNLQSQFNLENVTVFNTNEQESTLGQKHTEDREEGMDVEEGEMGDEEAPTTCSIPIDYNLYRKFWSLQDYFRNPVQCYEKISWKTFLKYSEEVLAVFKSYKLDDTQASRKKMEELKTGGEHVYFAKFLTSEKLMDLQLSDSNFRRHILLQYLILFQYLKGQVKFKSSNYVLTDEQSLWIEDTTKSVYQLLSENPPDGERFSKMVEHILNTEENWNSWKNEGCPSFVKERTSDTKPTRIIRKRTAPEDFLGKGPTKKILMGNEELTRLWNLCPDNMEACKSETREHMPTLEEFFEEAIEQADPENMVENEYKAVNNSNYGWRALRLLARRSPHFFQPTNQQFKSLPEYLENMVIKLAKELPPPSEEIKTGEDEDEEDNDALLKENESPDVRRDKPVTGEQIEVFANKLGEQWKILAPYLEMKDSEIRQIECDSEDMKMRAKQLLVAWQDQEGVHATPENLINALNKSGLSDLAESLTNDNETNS
Summary of the method: as §1

A0A024RAC6, sequence (Q14241 whole entry): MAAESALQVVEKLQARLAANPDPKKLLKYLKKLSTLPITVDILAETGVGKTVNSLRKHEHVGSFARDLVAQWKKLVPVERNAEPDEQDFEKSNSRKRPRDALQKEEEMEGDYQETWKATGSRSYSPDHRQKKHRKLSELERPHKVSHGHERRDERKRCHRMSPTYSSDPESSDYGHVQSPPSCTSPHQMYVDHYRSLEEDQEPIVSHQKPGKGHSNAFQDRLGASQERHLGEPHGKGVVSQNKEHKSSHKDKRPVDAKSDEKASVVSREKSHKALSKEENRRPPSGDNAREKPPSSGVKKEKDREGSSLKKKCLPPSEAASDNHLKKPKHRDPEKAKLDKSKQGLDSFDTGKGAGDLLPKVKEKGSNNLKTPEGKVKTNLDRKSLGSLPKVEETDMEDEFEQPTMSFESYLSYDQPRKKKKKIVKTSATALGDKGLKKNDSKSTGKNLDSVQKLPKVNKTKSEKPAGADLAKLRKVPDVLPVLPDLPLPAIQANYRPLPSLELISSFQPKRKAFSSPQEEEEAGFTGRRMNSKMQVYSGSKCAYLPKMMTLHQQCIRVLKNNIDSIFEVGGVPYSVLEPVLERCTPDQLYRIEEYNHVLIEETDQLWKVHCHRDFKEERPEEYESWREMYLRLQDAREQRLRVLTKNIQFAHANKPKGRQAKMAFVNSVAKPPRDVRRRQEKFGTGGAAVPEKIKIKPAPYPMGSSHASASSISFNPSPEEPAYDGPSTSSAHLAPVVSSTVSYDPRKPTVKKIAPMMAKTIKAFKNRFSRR
A0A024R216|Q9Y3E1, sequence (Q9Y3E1 whole entry, one chain of several): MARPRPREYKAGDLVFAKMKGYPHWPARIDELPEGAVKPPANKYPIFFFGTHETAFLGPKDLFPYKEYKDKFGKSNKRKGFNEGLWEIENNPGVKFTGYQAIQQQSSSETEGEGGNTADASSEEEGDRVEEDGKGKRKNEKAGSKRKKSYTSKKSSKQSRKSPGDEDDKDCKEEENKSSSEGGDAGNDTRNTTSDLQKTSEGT
A0A087WW88|Q9UQN3, sequence (Q9UQN3 whole entry, one chain of several): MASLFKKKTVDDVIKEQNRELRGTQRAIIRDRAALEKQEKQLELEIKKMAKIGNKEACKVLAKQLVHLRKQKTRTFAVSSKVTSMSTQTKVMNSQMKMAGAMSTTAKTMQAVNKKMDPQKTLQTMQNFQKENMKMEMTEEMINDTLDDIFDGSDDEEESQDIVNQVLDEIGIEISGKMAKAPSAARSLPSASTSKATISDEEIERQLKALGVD

Nc1ncnc2c1ncn2[C@@H]1O[C@H](COP(=O)(O)OP(=O)(O)NP(=O)(O)O)[C@@H](O)[C@H]1O [adenylyl imidodiphosphate]
NP40-soluble protein abundance ([1]; concentration: 1mM): 1 ± 0.031 | NP40-soluble protein abundance ([1]; concentration: 2mM): 1.1 ± 0.17 | NP40-soluble protein abundance ([1]; concentration: 4mM): 1.05 ± 0.074 | NP40-soluble protein abundance ([1]; concentration: 6mM): 1.16 ± 0.074 | NP40-soluble protein abundance ([1]; concentration: 8mM): 1.11 ± 0.06 | NP40-soluble protein abundance ([1]; concentration: 10mM): 1.17 ± 0.14 | NP40-soluble protein abundance ([2]; concentration: 1mM): 1.05 ± 0.014 | NP40-soluble protein abundance ([2]; concentration: 2mM): 1.13 ± 0.076 | NP40-soluble protein abundance ([2]; concentration: 4mM): 1.06 ± 0.029 | NP40-soluble protein abundance ([2]; concentration: 6mM): 1.08 ± 0.044 | NP40-soluble protein abundance ([2]; concentration: 8mM): 1.06 ± 0.022 | NP40-soluble protein abundance ([2]; concentration: 10mM): 1.09 ± 0.019 | NP40-soluble protein abundance ([3]; concentration: 1mM): 1.02 ± 0.027 | NP40-soluble protein abundance ([3]; concentration: 2mM): 1.08 ± 0.095 | NP40-soluble protein abundance ([3]; concentration: 4mM): 1.01 ± 0.033 | NP40-soluble protein abundance ([3]; concentration: 6mM): 0.995 ± 0.011 | NP40-soluble protein abundance ([3]; concentration: 8mM): 0.98 ± 0.013 | NP40-soluble protein abundance ([3]; concentration: 10mM): 0.994 ± 0.032 | NP40-soluble protein abundance ([4]; concentration: 1mM): 1.02 ± 0.024 | NP40-soluble protein abundance ([4]; concentration: 2mM): 1.05 ± 0.05 | NP40-soluble protein abundance ([4]; concentration: 4mM): 1.03 ± 0.054 | NP40-soluble protein abundance ([4]; concentration: 6mM): 0.997 ± 0.01 | NP40-soluble protein abundance ([4]; concentration: 8mM): 0.963 ± 0.027 | NP40-soluble protein abundance ([4]; concentration: 10mM): 1.02 ± 0.036 | NP40-soluble protein abundance ([5]; concentration: 1mM): 1.05 ± 0.012 | NP40-soluble protein abundance ([5]; concentration: 2mM): 1.02 ± 0.018 | NP40-soluble protein abundance ([5]; concentration: 4mM): 1.02 ± 0.017 | NP40-soluble protein abundance ([5]; concentration: 6mM): 1.01 ± 0.033 | NP40-soluble protein abundance ([5]; concentration: 8mM): 1.004 ± 0.0073 | NP40-soluble protein abundance ([5]; concentration: 10mM): 0.997 ± 0.035 | NP40-soluble protein abundance ([6]; concentration: 1mM): 1.01 ± 0.02 | NP40-soluble protein abundance ([6]; concentration: 2mM): 1.07 ± 0.036 | NP40-soluble protein abundance ([6]; concentration: 4mM): 1.01 ± 0.044 | NP40-soluble protein abundance ([6]; concentration: 6mM): 0.976 ± 0.023 | NP40-soluble protein abundance ([6]; concentration: 8mM): 0.967 ± 0.011 | NP40-soluble protein abundance ([6]; concentration: 10mM): 0.991 ± 0.04 | NP40-soluble protein abundance ([7]; concentration: 1mM): 1.04 ± 0.038 | NP40-soluble protein abundance ([7]; concentration: 2mM): 1.12 ± 0.068 | NP40-soluble protein abundance ([7]; concentration: 4mM): 1.17 ± 0.05 | NP40-soluble protein abundance ([7]; concentration: 6mM): 1.28 ± 0.067 | NP40-soluble protein abundance ([7]; concentration: 8mM): 1.34 ± 0.094 | NP40-soluble protein abundance ([7]; concentration: 10mM): 1.43 ± 0.093 | NP40-soluble protein abundance ([8]; concentration: 1mM): 1.03 ± 0.024 | NP40-soluble protein abundance ([8]; concentration: 2mM): 1.03 ± 0.0098 | NP40-soluble protein abundance ([8]; concentration: 4mM): 1.03 ± 0.03 | NP40-soluble protein abundance ([8]; concentration: 6mM): 1.04 ± 0.018 | NP40-soluble protein abundance ([8]; concentration: 8mM): 1.03 ± 0.042 | NP40-soluble protein abundance ([8]; concentration: 10mM): 1.03 ± 0.014 | NP40-soluble protein abundance ([9]; concentration: 1mM): 1.35 ± 0.15 | NP40-soluble protein abundance ([9]; concentration: 2mM): 1.52 ± 0.22 | NP40-soluble protein abundance ([9]; concentration: 4mM): 1.64 ± 0.29 | NP40-soluble protein abundance ([9]; concentration: 6mM): 1.86 ± 0.46 | NP40-soluble protein abundance ([9]; concentration: 8mM): 1.96 ± 0.56 | NP40-soluble protein abundance ([9]; concentration: 10mM): 2.2 ± 0.76
